In PubChem BioAssay AID440 (NMMLSC, 2006):
In all, about 24,000 compounds went through this assay and about 180 (0.75%) were called active. The full list was thinned out, with actives kept by preference. Values without a mark were called inactive. No stated cut-off is given here; in the data, active means inhibition above about 30%; inconclusive means no clear call, values can overlap the other calls; inactive means below that.

The molecules below were run against fMet-Leu-Phe receptor (Homo sapiens) (UniProt P21462) (assay: small molecules displacing FPR fluorescent ligand – cell-based, FPRL1 counter-screen, flow cytometry, primary screen (AID 440;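 further: 0% = buffer wells and 100% = receptor blocker peptide wells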)). Conditions: FPR-expressing cells, fluorescent ligand binding, hits give high values, concentration not given here.
Chain of fMet-Leu-Phe receptor (Homo sapiens) (P21462 whole entry, looked up): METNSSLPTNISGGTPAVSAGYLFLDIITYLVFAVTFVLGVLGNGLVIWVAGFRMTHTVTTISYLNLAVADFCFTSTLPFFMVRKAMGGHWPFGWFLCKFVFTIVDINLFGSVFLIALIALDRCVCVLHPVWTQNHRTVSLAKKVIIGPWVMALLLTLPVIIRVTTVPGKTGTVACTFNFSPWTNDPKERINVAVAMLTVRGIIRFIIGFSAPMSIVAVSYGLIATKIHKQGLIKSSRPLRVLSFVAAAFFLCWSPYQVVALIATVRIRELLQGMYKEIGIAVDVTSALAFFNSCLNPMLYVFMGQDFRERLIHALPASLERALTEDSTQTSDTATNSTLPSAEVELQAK

Question: For CCCC(=O)Nc1nnc(CC(=O)OCC)s1, which inhibition is on record?
Answer: 9.1%

Question: How did the inhibition turn out when Cn1cccc1C1(C(F)(F)F)NCCNC1=O (configuration not stated) was run?
Answer: 1.7%

Question: With O=C(CCSCCc1ccccn1)Nc1nccs1 as the molecule, how does the inhibition read?
Answer: 2.6%

Question: With CCCCc1nc2c(=O)[nH]c3ccccc3c2o1 as the molecule, how does the inhibition read?
Answer: -2.1%

Question: With COc1cc(C2C(C(=O)c3ccc(C)o3)=C(O)C(=O)N2CCc2ccccc2)ccc1O (configuration not stated) as the molecule, how does the inhibition read?
Answer: 69.9% (active)

Question: How did the inhibition turn out when O=C(C1CCN(S(=O)(=O)c2cccs2)CC1)N1CCCCCC1 was run?
Answer: 2.5%

Question: With CCOc1cc2c(cc1OCC)C(C(=O)O)C(c1ccc(OC)c(O)c1)N(C)C2=O (configuration not stated) as the molecule, how does the inhibition read?
Answer: 12.3%

Question: Which inhibition does the source give for CCOC(=O)c1oc2ccccc2c1NC(=O)c1cccs1 here?
Answer: -2.1%

Question: For COc1c(F)c(F)c(C(=O)O)c(Nc2ccccc2C)c1F, which inhibition is on record?
Answer: -4.8%

Question: COc1ccc(-c2ccc(Nc3ccc(S(=O)(=O)N4CCCC4)cc3)nn2)cc1OC was tested. Which inhibition did it give?
Answer: -6.4%

Question: With CN1CCN(CCCNC(=O)c2cc3c(=O)oc4ccccc4c3s2)CC1 as the molecule, how does the inhibition read?
Answer: -0.9%

Question: How did the inhibition turn out when CCCOc1ccc(/C(O)=C2/C(=O)C(=O)N(CCN(C)C)C2c2ccc(OC)c(OC)c2)cc1 (configuration not stated) was run?
Answer: -5%

Question: Which inhibition does the source give for Cc1cc(C)c(C#N)c(SCc2[nH]nc3c2C(c2ccccc2)C(C#N)=C(N)O3)n1 (configuration not stated) here?
Answer: -6.4%

Question: Which inhibition does the source give for Cc1ccc2cccc(O)c2[n+]1[O-] here?
Answer: 0.7%

Question: Which inhibition does the source give for O=C(Cn1nc(Cc2cccnc2)c2ccccc2c1=O)NCC1CCCO1 (configuration not stated) here?
Answer: 0.4%

Question: With CCC(=O)N1CCN=C1SCc1ccc(F)cc1 as the molecule, how does the inhibition read?
Answer: 0%

Question: How did the inhibition turn out when O=C(O)Cc1ccc(NC(=O)C2CCCCC2C(=O)O)cc1 (configuration not stated) was run?
Answer: -9.4%

Question: With COc1ccc(CC(NC(C)=O)C(=O)NC2CCN(C(=O)Nc3ccc(C#N)cc3)CC2)cc1OC (configuration not stated) as the molecule, how does the inhibition read?
Answer: 13.5%

Question: For Cc1cc(N2C(=O)C(=O)/C(=C(/O)c3ccccc3)C2c2cccc(Br)c2)no1 (configuration not stated), which inhibition is on record?
Answer: -1.3%

Question: Which inhibition does the source give for O=C(CN1C(=O)COc2ccccc21)Nc1ccc(F)cc1 here?
Answer: 4.3%

Question: For COc1ccc(CNC(=O)C2CCN(S(=O)(=O)N3CCOCC3)CC2)cc1, which inhibition is on record?
Answer: -0.9%

Question: With COC(=O)c1cc(S(=O)(=O)NC2CCN(Cc3ccccc3)CC2)cn1C as the molecule, how does the inhibition read?
Answer: -4.4%

Question: Which inhibition does the source give for CCN(CC)S(=O)(=O)N1CCC(C(=O)NC(C)CCc2ccccc2)CC1 (configuration not stated) here?
Answer: -9.4%

Question: Which inhibition does the source give for O=C(C1=C(O)C(=O)N(c2ncccn2)C1c1cccs1)c1ccco1 (configuration not stated) here?
Answer: -4.1%

Question: With CCOC(=O)c1ccn(-c2nc(-c3ccco3)cc(C(F)(F)F)n2)n1 as the molecule, how does the inhibition read?
Answer: 5.4%

Question: How did the inhibition turn out when CCOC(=O)N1CCN(C(=O)C2CC(c3ccc(F)cc3)=NO2)CC1 (configuration not stated) was run?
Answer: 9.4%

Question: How did the inhibition turn out when CC(C)COC(=O)C1C2C=CC3(CN(C(C)c4ccc(Br)cc4)C(=O)C13)O2 (configuration not stated) was run?
Answer: -6.6%
